From PubChem
ERG Ets-DNA blk: qHTS for Small Molecule Inhibitors of the ERG Ets/DNA interaction | Transcriptional regulator ERG (Homo sapiens), P11308 | fluorescence polarization, His-ERG Ets domain / labelled DNA | Potency, µM (series often up to 76.9 µM), actives largely listed as inhibitors | 370,000 tested, 0.028% active | AID 624246, 2012; active means well fitted inhibition curve with a large enough effect in the polarisation, with a control signal flat; inconclusive means small, poorly fitted or top-dose-only effect, or effect the other way, or a change in a side signal; inactive means no such curve, though single readings can be large or run the other way; the % refers to the polarisation;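 further: polarization taken with two DNA probes labelled with fluorescein and Texas red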
Target sequence (P11308 whole entry, looked up, the tested form may be a part): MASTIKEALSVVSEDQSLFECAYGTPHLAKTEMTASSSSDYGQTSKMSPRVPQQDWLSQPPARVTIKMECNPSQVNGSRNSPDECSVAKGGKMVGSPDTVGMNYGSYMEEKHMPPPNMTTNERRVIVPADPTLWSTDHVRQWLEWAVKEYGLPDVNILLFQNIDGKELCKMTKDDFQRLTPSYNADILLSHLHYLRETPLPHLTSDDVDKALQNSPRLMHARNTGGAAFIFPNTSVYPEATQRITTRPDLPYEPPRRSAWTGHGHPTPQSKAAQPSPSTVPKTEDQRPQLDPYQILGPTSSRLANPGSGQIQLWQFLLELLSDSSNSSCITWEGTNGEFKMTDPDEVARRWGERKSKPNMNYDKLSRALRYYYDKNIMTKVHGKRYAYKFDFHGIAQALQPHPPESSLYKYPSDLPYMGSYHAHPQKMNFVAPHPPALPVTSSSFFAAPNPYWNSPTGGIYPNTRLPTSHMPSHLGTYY
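His-tagged ERG Ets domain (1 uM in the protein solution; 300mM KCl, 50mM Tris-HCl, 1mM EDTA, 1mM DTT, pH 7.5) received compound, then a probe mix of 5 nM fluorescein-DNA and 100nM Texas-615-DNA. Fluorescence polarization was read for both dyes.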
Gal4-VP16 FLuc: VP16 counterscreen qHTS for inhibitors of ROR gamma transcriptional activity; Drosophila S2 Gal4-VP16 UAS-luciferase, luminescence, 20 h; Potency, µM (top dose mostly 53.6 µM), most hits filed as inhibitors; 310,000 tested, 3.5% active; AID 2546, 2010;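 further: Gal4-VP16 expression switched on by copper sulfate through the metallothionein promoter; nearly all actives have a fitted effect of over 50% in size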
RORgamma inh: qHTS for inhibitors of ROR gamma transcriptional activity. Drosophila S2 Gal4-RORgamma UAS-luciferase reporter, 20 h. 310,000 tested, 5.4% active. Potency, µM (highest dose often 53.6 µM), actives largely listed as inhibitors; further: nearly all actives have a fitted effect of over 60% in size
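Compounds are pin-transferred onto Drosophila Schneider cells expressing a copper-inducible Gal4–ROR gamma transactivation domain fusion. After 1 hr, copper sulfate is added to 700 uM final; luciferase is read 20 hr later.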
Giardia killer: Small Molecules that selectively kill Giardia lamblia: qHTS; Giardia lamblia trophozoite viability; 340,000 tested, 0.15% active; AID 540267, 2011; activity change, % at 7.66 µM, hits read low; in the data active means activity change below about -80%; inconclusive means between about -30% and that limit;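 further: parasites exposed to compound for two days anaerobically before the ATP read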
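Anaerobic 48 hrs incubation at 37 deg C of 100 trophozoites/well with test compounds; ATPLite 1-Step luminescence, 15-30 min RT, reports cellular ATP as viability.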
a7 integrin act: qHTS for Activators of Integrin-Mediated Alleviation for Muscular Dystrophy. alpha7betagal myoblasts, beta-gal FDG fluorescence, 48 h. Potency, µM (titrated, usually from 38.3 µM), actives largely listed as activators. 350,000 tested, 0.064% active. AID 624291, 2012; further: nearly all actives have a fitted effect of over 60% in size
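alpha7betagal+/- myoblasts (passage 13, 250/well) treated 48 h at 37C with compounds at 1:260 dilution of DMSO stock. Lysed, then beta-galactosidase activity read as FDG fluorescence (ex 480/em 540) after 30 min, with pre-read for autofluorescence.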
A number is an active result; – = inactive; ? = inconclusive; · = no result given; ! = a repeat was not active; [ ] = dose if it differs, or a comment. This is one part of a sample in which hits are shown more often than they occur. Unless noted, the call rests on the fitted dose curve; in most records, active means well fitted curve in the direction sought with a large enough effect; inconclusive means small, poorly fitted or top-dose-only effect, or another doubt; inactive means no such curve, though single readings can be large; an effect the other way counts as inactive or inconclusive.

SMILES	ERG Ets-DNA blk	Gal4-VP16 FLuc	RORgamma inh	Giardia killer	a7 integrin act
CN(C)CCCN(C(=O)CCOc1ccccc1)c1nc2ccc(F)cc2s1	–	7.9µM	10µM	–	–
Cc1ccc(N(CC(=O)NCc2ccc(OC(C)C)cc2)S(=O)(=O)N(C)C)cc1	–	·	·	·	·
Cc1ccccc1Cn1c2ccccc2c2cnn(CC(=O)NCCc3ccccc3)c(=O)c21	–	·	·	·	·
Clc1ccc(Sc2oc(/C=N/n3cnnc3)cc2Br)cc1	–	–	–	–	–
OC[C@H]1OC(O)[C@H](O)[C@@H](O)[C@@H]1O (some centres undefined)	·	–	–	·	·
O=c1[nH]c2c(oc3ccccc32)c(=O)n1Cc1ccccc1	–	–	–	–	–
Cc1cc(C)n(-c2nc(Nc3ccccc3C)nc(-n3nc(C)cc3C)n2)n1	·	10µM	2.82µM	·	·
[O-]/C(=C(\C(=S)Nc1cccc2ccccc12)[n+]1ccccc1)c1cccs1	–	–[10 µM]	?	?	–
O=C(/C=C/c1ccco1)NC(=S)Nc1ccccc1N1CCCC1	–	?	?	–	–
CCCN1C(=O)/C(=C/c2ccc3c(c2)OCO3)NC1=S	–	?	8.9µM	–	–
Cc1noc(C)c1-c1nc(N(C)C)c2ccccc2n1	·	–	–	·	·
COc1ccc(C(=O)Nc2nc3ccccc3[nH]2)cc1OC	–	10µM	11µM	–	–
COC(=O)c1c(NC(=S)NN2CCN(C)CC2)sc2c1CCC(C)C2 (centres undefined)	–	5µM	2µM	–	–
Cc1ccc2nc3c(cc(C#N)c(=O)n3-c3nnc(SCc4ccc(F)cc4)s3)c(=O)n2c1	–	·	·	·	·
Cc1ccc(-n2c(C)cc(C3=NNC(=NC4CC4)SC3)c2C)cc1C	–	–	–	–	–
CC(=O)c1ccc(-c2c(C3C4C=CCCC4(C)C(=O)N3Cc3ccccc3)ccc3ccccc23)cc1 (centres undefined)	·	–	?	–	·
Cc1ccc(NC(=O)O/N=C/c2c(C)nn(C(C)(C)C)c2C)cc1Cl	–	0.28µM	0.28µM	–	–
Cc1ccc(C2CC(c3ccc(Cl)cc3)=NNC2=O)cc1 (centres undefined)	–	14.1µM	?	–	–
CCC1(CC)Cc2ccccc2-c2nc(CN(C)C)[nH]c(=O)c21	–	7.1µM	6.3µM	–	–
O=C(Nc1ccc(Br)cc1)c1ccc2c(c1)OCO2	–	–	?	–	–
CN1/C(=C/C=N/NC(=O)c2ccc([N+](=O)[O-])cc2)C(C)(C)c2ccccc21	–	2.2µM	1.8µM	–	–
Cc1ccc(C2=NN3C(C2)c2ccccc2OC32C(=O)Nc3ccccc32)cc1 (centres undefined)	–	?	13µM	–	–
Cc1ccc(C(=O)COC(=O)C(Cc2c[nH]c3ccccc23)NC(=O)c2ccc(C(C)(C)C)cc2)cc1 (centres undefined)	–	·	·	·	·
Cc1nn2c(=O)cc(COC(=O)c3ccc(S(=O)(=O)N4CCCCC4)cc3)nc2s1	–	–	–	–	–
O=C(CN1CCN(S(=O)(=O)c2ccc(Br)cc2)CC1)N/N=C/c1ccc(Br)s1	–	8.9µM	6.3µM	–	–
SMILES	ERG Ets-DNA blk	Gal4-VP16 FLuc	RORgamma inh	Giardia killer	a7 integrin act
CC(C)CNc1nc(=S)nc(N(C)C)[nH]1	–	4.5µM	1.8µM	–	–
CC(C)c1ccc(/C=C2\NC(=S)N(Cc3cccnc3)C2=O)cc1	–	–	7.9µM	–	–
O=C(N/N=C/c1ccccn1)c1ccccc1	–	–	–	–	–
CC(C)(C)OC(=O)NCc1ccc(CNC(=O)c2[nH]cnc2C(=O)NCC(=O)OCc2ccccc2)cc1	–	22µM	–	–	–
CN(Cc1nc2ccccc2n1C)C(=O)c1ccco1	–	–	–	–	–
COc1ccc(-c2cnn3c(N)c(S(=O)(=O)c4ccccc4)cnc23)cc1	–	5.6µM	2.8µM	–	–
Cc1nc(NN)c2c3c(sc2n1)COC(C)(C)C3	–	–	13µM	–	–
COc1cc2c(cc1OC)CN(c1ccc([N+](=O)[O-])cc1C#N)CC2	–	–	–	–	–
O=C(N/N=C\c1cc(Br)c(Br)o1)c1cncc(Br)c1	–	2µM	1.4µM	–	–
CNC(=S)Nc1ccc(Cc2ccncc2)cc1	–	–	–	–	–
CCCCN1CCCC1C(=O)Nc1c(C)cc(C)cc1C (centres undefined)	·	–	–	·	·
Cc1nn(CC(=O)NN)c(C)c1Br	–	–	–	–	–
COC(=O)c1ccccc1NC(=O)Cn1c(=O)n(CCCCC(=O)NCc2ccc3c(c2)OCO3)c(=O)c2ccccc21	–	·	·	·	·
S=c1[nH]nc(Cc2ccccc2)n1-c1ccccc1	–	20µM	11µM	–	–
Cc1ccc(NC(=O)c2ncn(CCCN3CCN(c4ncccn4)CC3)n2)cc1C	–	·	·	–	–
O=C(N/N=C\C=C\c1ccco1)c1cncc(Br)c1	–	?	2.2µM	–	–
Fc1ccc(-c2cc(-c3nnc4n3CCCCC4)c3ccccc3n2)cc1	–	11µM	?	–	?
O=C(CCN1C(=O)/C(=C/c2cccs2)SC1=S)N1CCCCC1	–	?	11µM	–	–
C=C(C)Cn1c(-c2ccccc2)nc2ccccc21	–	?	14.1µM	–	–
CCN1C(=S)N[C@@H](CCc2ccccc2)C(C(=O)OC)=C1C	–	?	4.5µM!	–	–
NC(=O)[C@@H]1CCCN1C(=O)C(Cc1cnc[nH]1)NC(=O)C1CCC(=O)N1 (some centres undefined)	·	–	–	·	·
N/C(Cn1cncn1)=N\NC(=O)C(=O)Nc1ccc(Cl)cc1Cl	–	?	10µM	–	–
COC(=O)[C@@]1(Cc2ccc(OC)cc2)[C@@H]2C(=CC(=O)[C@H]2CC(=O)C(=O)N2CCCC2)CN1C(=O)c1ccccc1	–	3.98µM	?	–	–
O=C(Nc1ncc(Cc2cccc(Cl)c2Cl)s1)c1ccc([N+](=O)[O-])cc1	–	–	–	–	–
CCn1cc(C(=O)N2CCCC2)c(=O)c2cc(S(=O)(=O)N3CCC(C)CC3)ccc21	–	–	–	–	–
SMILES	ERG Ets-DNA blk	Gal4-VP16 FLuc	RORgamma inh	Giardia killer	a7 integrin act
COC1=C(Nc2ccccc2OC)C(=O)c2ccccc2C1=O	–	–	–	–	–
Cc1ccc(C(=O)CSC2=NC(N)=C(C#N)C3(CCCCC3)C2C(N)=O)cc1 (centres undefined)	–	?	–	–	–
O=C(Nc1nc(-c2cccs2)cs1)c1ccc([N+](=O)[O-])o1	–	·	·	-82	–
O=S(=O)(Cc1ccccc1)NCC1CCCN(Cc2ccc3nonc3c2)C1 (centres undefined)	–	–	–	–	–
O=C(COc1ccccc1Cl)c1ccc2c(c1)CCCC2	–	?	14µM	–	–
CCOCC(=O)Nc1cc(C(=O)Nc2cc(C)cc(C)c2)ccc1Cl	·	–	–	·	·
COc1ccc(C2c3ccc4ccccc4c3Oc3ncn(CCCO)c(=N)c32)cc1OC (centres undefined)	–	–	–	–	–
O=S1(=O)N=C(N/N=C/c2cccs2)c2ccccc21	–	0.501µM	0.891µM	–	–
COc1cc(C(=O)OCC(=O)Nc2ccc(SC(F)F)cc2)cc(OC)c1OC	–	1µM	?	–	–
C[C@H](NC(=O)c1[nH]cnc1C(=O)Nc1ccc(Cl)cc1)C(=O)OC(C)(C)C	–	1.4µM	1µM	–	–
CC12CC3CC(C)(C1)CC(C(=O)N1CCN(C(=O)C4CCCO4)CC1)(C3)C2 (centres undefined)	–	·	·	–	–
Cc1ccc(NC(=S)NC(=O)c2ccc(-c3ccc(Cl)cc3)o2)c(O)c1	–	–	–	–	–
